Sampled rows, rich in hits. Any-hit rate of the full collection: about 8.9%.
D3 ag – agonists of human D3 dopamine receptor | D3R DiscoveRx beta-arrestin cells, luminescence, 90 min | P35462 | 410,000 tested, 0.58% active | max activation, %; in the data active means max activation above about 30%
Target sequence (P35462 whole entry, looked up): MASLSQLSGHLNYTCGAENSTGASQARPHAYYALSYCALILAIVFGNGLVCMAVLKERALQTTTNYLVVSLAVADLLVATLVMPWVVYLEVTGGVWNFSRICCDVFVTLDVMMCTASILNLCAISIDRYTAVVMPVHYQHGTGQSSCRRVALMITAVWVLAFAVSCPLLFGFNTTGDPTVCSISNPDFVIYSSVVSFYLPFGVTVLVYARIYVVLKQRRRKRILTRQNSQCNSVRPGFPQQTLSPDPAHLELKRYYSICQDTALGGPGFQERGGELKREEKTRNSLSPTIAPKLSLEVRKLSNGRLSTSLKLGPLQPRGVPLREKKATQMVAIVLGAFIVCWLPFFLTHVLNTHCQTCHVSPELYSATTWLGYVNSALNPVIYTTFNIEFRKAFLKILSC
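Agonist-mode cell screen: cells plated at 1500/well and incubated overnight at 37 °C, then exposed to library compounds for 90 min at 37 °C. Detection reagent was added for 30–60 min at room temperature, and luminescence was read.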
KB-V1 cytotox – KB-V1 MDR subline cytotoxicity; 400,000 tested, 3.4% active; KB-V1 MDR cells viability, CellTiter-Glo, 72 h; Potency, µM (highest dose often 46.1 µM), usual class: cytotoxic; AID 1347076; further: nearly all actives have a fitted effect of over 60% in size
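KB-V1, DMEM (no phenol red) + 10% FBS; cpd pin-transferred, titration series; 72 h, 37 degrees C; CellTiter-Glo, luminescence. Data normalized, curve-fit.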
D3 antag – blocks the human D3 dopamine receptor. 360,000 tested, 2.5% active. AID 652054. max response, negative = inhibition, %. D3R cells, DiscoveRx beta-arrestin luminescence, antagonist mode; hits give low values; in the data active means max response below about -50%; inconclusive means no clear call, values can overlap the other calls
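Cells plated overnight at 1500 cells/well, then exposed to library compounds with dopamine controls for 90 minutes at 37 degrees C. DiscoveRx reagent added for 30–60 minutes at room temperature; luminescence read, quantitative HTS format.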
KB-3-1 cytotox – kills parental KB-3-1 adenocarcinoma cells; KB-3-1 viability, CellTiter-Glo ATP luminescence, 72 h; Potency, µM (highest dose often 46.1 µM), most hits filed as cytotoxic; 400,000 tested, 1.4% active; further: nearly all actives have a fitted effect of over 60% in size
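Here the drug-naive KB-3-1 line serves as comparator for MDR sub-line selectivity; cells received compound titrations, 72 h at 37 °C, then CellTiter-Glo readout.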
MCF10A rerep – induces DNA re-replication in MCF 10a normal breast cells | MCF 10A DNA re-replication, Hoechst nuclear intensity, 48 h | Potency, µM (titrated, usually from 46.1 µM), usual class: activators | 350,000 tested, 2.9% active | AID 624296; further: nearly all actives have a fitted effect of over 50% in size
SW480 rerep – inducers of DNA re-replication in SW480 colon cancer cells; SW480 DNA re-replication, Hoechst DNA content imaging, 48 h; Potency, µM (highest dose often 46.1 µM), actives largely listed as activators; 340,000 tested, 1.8% active; further: nearly all actives have a fitted effect of over 55% in size
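Cells (250 per well) received 23 nL compound or DMSO by pin tool and were kept 48 hr at 37 C, 5% CO2. Nuclei were then stained with Hoechst for 40 min and scanned for DNA content.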
Numbers stand for hits; – = inactive; ? = inconclusive; · = not tested or not shown. Unless noted, the call rests on the fitted dose curve; in most records, active means well fitted curve in the direction sought with a large enough effect; inconclusive means small, poorly fitted or top-dose-only effect, or another doubt; inactive means no such curve, though single readings can be large; an effect the other way counts as inactive or inconclusive.

SMILES	D3 ag	KB-V1 cytotox	D3 antag	KB-3-1 cytotox	MCF10A rerep	SW480 rerep
CCc1ccc(OCC(O)CN2CCC(CN3C(=O)c4cccc5cccc(c45)C3=O)CC2)cc1 (configuration not stated)	–	?	–	23µM	–	–
Nc1nc(Nc2ccccc2F)nc(N2CCCC2)c1[N+](=O)[O-]	–	?	–	?	?	?
Cc1ccc(CNC(=O)CSc2nc3ccsc3c(=O)n2NC(=O)c2ccccc2)cc1	–	–	–	–	–	–
Cc1ccccc1CN1CCN(S(=O)(=O)c2ccc(F)cc2)CC1	–	?	-78	–	–	–
COc1cccc2sc(NN)nc12	–	–	–	–	–	–
CN(C)S(=O)(=O)N1CCCC(C(=O)c2ccc(-c3ccccc3)cc2)C1 (configuration not stated)	–	–	–	–	–	–
CNC(=O)c1cc2c(=O)n3cccc(C)c3nc2n(C(C)C)c1=N	–	–	–	–	3.66µM	?
CC(OC(=O)c1nc(Cl)ccc1Cl)C(=O)Nc1ccc2c(c1)OCCO2 (configuration not stated)	–	–	–	–	1.6µM	–
Cc1ccc(/C=C2\CCC(C3CCCC3)C2=O)cc1 (configuration not stated)	–	–	–	–	–	–
O=[N+]([O-])c1cc(CN2CCCCCC2)ccc1O	–	?	?	–	–	–
Cc1nc2cccnc2n1-c1cccc(C(=O)NCc2ccc(OC(C)C)cc2)c1	–	–	·	–	·	·
CCCOc1ccc(C(=O)Nc2ccc(CN3CCOCC3)cc2)cc1	–	–	–	–	?	–
O=C(CCc1nc2ccccc2c(=O)[nH]1)NNC(=O)c1cccc(Cl)c1	–	?	–	–	–	29.1µM
O=C1C(Cl)=C(N2CCN(c3ccccc3[N+](=O)[O-])CC2)C(=O)c2ccccc21	–	?	-60	?	?	16µM
O=C(NCc1cccc(F)c1)C1CCN(c2nn3cc(-c4ccc(F)cc4)nc3s2)CC1	–	–	·	–	·	·
Cc1ccc(CN2CCN(CCCn3cnc4c(OCc5ccccc5)ncnc43)CC2)cc1	–	–	-53	–	–	?
COc1ccc([C@H]2CC(=O)C=C(c3ccc4ccccc4c3)C2)cc1OC	41.8	?	–	?	?	–
O=C(NCc1cc(C(F)(F)F)ccc1Cl)c1cccc2c1C(=O)c1ccc(N3CCC(Cc4ccccc4)CC3)cc1S2(=O)=O	46.5	–	–	–	–	–
O=C(/C=C/c1ccc(Cl)cc1Cl)Nc1ccc(CN2CCOCC2)cc1	–	–	–	?	8.2µM	?
CC[C@@H](C)[C@@H]1CN([C@@H](C)CN2CCC[C@H]2CN2C(N)=NC[C@@H]2Cc2ccccc2)C(=N)N1CCc1ccc(Cl)c(Cl)c1	–	–	-66	–	–	–
Cc1ccc(NC(=O)CSc2nc(=O)n(CCN3CCOCC3)c3c2CCC3)cc1Cl	–	·	·	·	·	·
Cc1ccc(CCC(=O)Nc2ncc(Cc3cccc(Cl)c3Cl)s2)o1	–	0.52µM	–	0.12µM	?	1.2µM
COc1ccc(C(=O)/C=C/c2ccc(O)cc2)c(O)c1CC=C(C)C	–	–	-67	–	23µM	–
CCC(C)(C)C1CCC(=NNC(=S)Nc2ccccc2)CC1 (configuration not stated)	–	–	?	–	–	–
Cc1nc2ccccn2c1-c1csc(NCc2ccco2)n1	–	?	–	–	–	–
SMILES	D3 ag	KB-V1 cytotox	D3 antag	KB-3-1 cytotox	MCF10A rerep	SW480 rerep
CC(=O)c1c(C)[nH]c(C(=O)OCC(=O)Nc2cc(S(=O)(=O)N3CCCC3)ccc2Cl)c1C	–	13µM	–	?	–	–
COc1ccc2nc(C)cc(Nc3ccccc3O)c2c1	–	?	–	–	–	–
CC1=C/C(=C(/c2cc(C)c(O)c(Br)c2)c2ccccc2S(=O)(=O)O)C=C(Br)C1=O	–	?	-59.6	?	–	–
Cc1ccc(NC(=O)C[n+]2ccccc2)cc1[N+](=O)[O-]	–	–	-59.4	–	–	–
O=C(N/N=C/c1c(O)n(-c2ccccc2Cl)c(=O)c2ccccc12)c1cccnc1	–	?	–	–	?	16µM
CC(=O)NC(C)(c1ccccc1)c1nc(-c2cncnc2)cs1 (configuration not stated)	–	–	-59.6	–	·	·
COc1ccc(-n2nnnc2C(c2ccccc2)N2CCN(C/C=C/c3ccccc3)CC2)cc1 (configuration not stated)	–	?	-118	–	·	·
COc1cc(N=Nc2ccc(Br)cc2)cc(C=O)c1O	–	14.6µM	-74.9	?	·	·
CC1CC(=O)N(CC(=O)NCc2ccc3c(c2)OCO3)c2ccccc2S1 (configuration not stated)	–	21µM	–	–	–	–
C=CCNc1sc(C(=O)c2ccccc2)c(N)c1-c1nc2ccccc2s1	–	?	–	–	–	–
Cn1c(=O)n(C)c2cc(NS(=O)(=O)c3ccc4c(c3)CCCC4)ccc21	–	9.2µM	–	18µM	23µM	–
CC[N+]1(C)CCC(O)(c2ccc(OC)cc2)C(C(=O)c2ccc(OC)cc2)C1 (configuration not stated)	–	?	?	?	4.6µM	2.9µM
CCCCC/C(=N\NC(=O)CCC(=O)NCc1ccccc1)c1ccccc1	–	?	–	?	?	–
COc1cccc(C(=O)N(Cc2ccc(N(C)C)cc2)Cc2ccco2)c1	–	·	·	·	·	·
CCOC(=O)C1=C(CSc2nc(CC)c(C)cc2C#N)OC(N)=C(C#N)C1c1ccccc1 (configuration not stated)	–	–	–	–	?	–
O=C(c1ccc(Cl)cc1)c1ccc(CN2C(=O)c3ccccc3C2=O)o1	–	–	-64.4	–	–	–
CCCOP(=O)(c1ccc(N(C)C)cc1)C(Nc1ccccc1)c1ccc(C)cc1 (configuration not stated)	–	21µM	–	–	?	–
c1ccc2c(CCNc3ncnc4nc[nH]c34)cccc2c1	–	–	–	18µM	?	–
CN(CC(=O)Nc1ccccc1)CC(=O)Nc1ccc(F)cc1	–	–	–	–	–	–
CSc1nnc(-c2sccc2OCc2ccc(C)cc2)n1C	–	18µM	–	?	?	?
COc1ccc(NCc2nnc(SCC(=O)Nc3nc(-c4ccccc4)cs3)n2-c2ccccc2)cc1	–	–	–	13µM	10µM	?
CC(=O)c1ccc(OCCCC(=O)Nc2ccc(C)c(S(=O)(=O)N(C)C)c2)cc1	–	23µM	–	21µM	–	–
CCOc1cccc(C(=O)Nc2c(C(=O)c3ccc(OC)cc3)oc3ccccc23)c1	32.6	·	·	·	·	·
CC(C)(C)c1nnc(N/N=C/c2ccccc2O)n(N)c1=O	33.5	–	–	?	?	–
CCS(=O)(=O)c1ccc(O)c(NC(=O)c2cc(OC)c(OC)c(OC)c2)c1	–	–	–	–	–	–
O=C(Nc1ccc(S(=O)(=O)N2CCCC2)cc1)c1cnccn1	–	–	–	–	–	–

Compound activity: PubChem BioAssay, National Center for Advancing Translational Sciences (NCATS)
